Source: ChEMBL document CHEMBL1961873, “Compounds: GSK PKIS; Assays: Nanosyn kinase panel” (2012)

Molecular target: Serine/threonine-protein kinase PAK 2 (Homo sapiens) (UniProt Q13177)
Conditions: at 0.1 µM
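Note: values are mean percent inhibition of PAK2.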

Chain of Serine/threonine-protein kinase PAK 2 (Homo sapiens) (Q13177 whole entry): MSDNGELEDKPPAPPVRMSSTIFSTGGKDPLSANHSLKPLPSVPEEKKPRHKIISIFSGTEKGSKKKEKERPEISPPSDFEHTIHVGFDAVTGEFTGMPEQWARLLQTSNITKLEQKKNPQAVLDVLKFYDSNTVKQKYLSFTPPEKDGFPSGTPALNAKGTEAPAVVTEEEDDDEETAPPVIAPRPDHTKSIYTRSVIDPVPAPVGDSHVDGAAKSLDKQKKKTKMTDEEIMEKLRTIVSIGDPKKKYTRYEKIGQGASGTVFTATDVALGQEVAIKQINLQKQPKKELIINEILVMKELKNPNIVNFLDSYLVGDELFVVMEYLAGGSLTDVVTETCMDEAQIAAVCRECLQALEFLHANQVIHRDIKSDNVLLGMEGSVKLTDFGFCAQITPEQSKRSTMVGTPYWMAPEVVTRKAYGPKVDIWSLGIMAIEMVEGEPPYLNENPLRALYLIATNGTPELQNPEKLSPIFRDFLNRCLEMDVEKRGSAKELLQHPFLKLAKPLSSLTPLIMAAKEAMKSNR

In order of falling inhibition:
1. CCn1c(-c2nonc2N)nc2c(C#CC(C)(C)O)nc(O[C@@H](CN)c3ccccc3)cc21  7.41%
2. COc1cccc(-n2ncc3c(N/N=C/c4ccncc4)ncnc32)c1  3.04%
3. CCn1c(-c2nonc2N)nc2c(C#CC(C)(C)O)ncc(OCC3CCNCC3)c21  2.42%
4. CCn1c(-c2nonc2N)nc2c(C#CC(C)(C)O)ncc(OC[C@@H]3CCCN3)c21  1.99%
5. COc1cc2c(cc1Nc1nc(Nc3ccsc3C(N)=O)c3cc[nH]c3n1)N(C(=O)CN(C)C)CCC2  1.88%
6. NS(=O)(=O)c1ccc(N/C=C2\C(=O)Nc3ccc4ncsc4c32)cc1  1.87%
7. NS(=O)(=O)c1ccc(-c2ccc3c(NC(=O)C4CC4)n[nH]c3c2)cc1  1.52%
8. Fc1ccc(-c2ncn(C3CCNCC3)c2-c2ccnc(Oc3ccccc3)n2)cc1  0.54%
9. COc1cccc(COc2cc(-n3cnc4ccccc43)sc2C(N)=O)c1  0.38%
10. NC(=O)c1sc(-n2cnc3cc(C(F)(F)F)ccc32)cc1OCc1ccccc1Br  -0.71%
11. CCn1c(-c2nonc2N)nc2c(C#CCN)ncc(OCCCN)c21  -1.05%
12. Cc1cc(-c2ccco2)cc(C)c1/C=C/c1cncc(-c2nn[nH]n2)c1  -1.09%
13. COc1cc(C=NNc2ncnc3c2cnn3Cc2ccccc2)ccc1O  -2.02%
14. Nc1nonc1-c1nc2cnccc2n1C1CCCCC1  -2.06%
